Measured values from PubChem BioAssay (NCATS).
Values joined by “and” are separate entries in the source; they are usually repeats but may differ in a detail not shown here. Equal values may be shown once. Records with an inconclusive call do not appear. A number with no mark means an inactive call. Active and inactive are the calls of the source. Calls follow the shape of the dose curve; as a rule, active = well fitted curve in the direction sought with a large enough effect; inconclusive = small, poorly fitted or top-dose-only effect, or another doubt; inactive = no such curve, though single readings can be large; an effect the other way counts as inactive or inconclusive.

Tests used:
[1] = Viability qHTS for spleen associated tyrosine kinase inhibitor (SYKi) naive MV4-11 cells (AID 1963823); also: nearly all actives have a fitted effect of over 40% in size
In short: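 SYKi-naive MV4-11 AML cells, 500 per well, were exposed to library compounds for 72 hr at 37 C, 5% CO2. Viability was then read by CellTiter-Glo luminescence after 10 min at room temperature.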

[2] = Viability qHTS for spleen associated tyrosine kinase inhibitor (SYKi) drug resistant MV4-11 cells (AID 1963824); also: nearly all actives have a fitted effect of over 35% in size
In short: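 SYK-inhibitor-resistant MV4-11 AML cells were seeded at 500 per well onto compound and cultured 72 hours (37 °C, 5% CO2). CellTiter-Glo was then added, and after 10 min at room temperature, luminescence gave viability.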

[3] = Quantitative highthroughput screen to assess conditional lethalithy of NOMO1 cells grown in RPMI1640 with untreated serum (RPMI+s) (AID 1963876); also: nearly all actives have a fitted effect of over 35% in size;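 as to Viability: 100% = DMSO wells and 0% = empty wells without cells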
In short: (§1)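 Each medium arm—HPLM with 10% dialyzed FBS, or RPMI1640 with 5 mM glucose and 10% untreated or dialyzed FBS—was screened against an 11-point, 3-fold compound titration for 48 h at 37 °C, with CellTiter-Glo luminescence as endpoint.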

[4] = Quantitative highthroughput screen to assess conditional lethalithy of NOMO1 cells grown in RPMI1640 with dialyzed fetal bovine serum (RPMI+ds) (AID 1963877); also: nearly all actives have a fitted effect of over 30% in size;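 as to Viability: series mostly up to about 46 µM; 100% = DMSO control wells and 0% = empty wells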
In short: as §1

[5] = Quantitative highthroughput screen to assess conditional lethalithy of NOMO1 cells grown in Human Plasma-Like Medium with dialyzed fetal bovine serum (HPLM+ds) (AID 1963878); also: nearly all actives have a fitted effect of over 35% in size;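 as to Viability: 100% = DMSO wells and 0% = empty wells on each plate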
In short: as §1

[6] = Quantitative highthroughput screen to assess conditional lethalithy of P12 Ichikawa cells grown in Human Plasma-Like Medium with dialyzed fetal bovine serum (HPLM+ds) (AID 1963879); conditions: Potency: viability; also: nearly all actives have a fitted effect of over 35% in size; as to Viability: series mostly up to about 46 µM
In short: as §1

[7] = Quantitative highthroughput screen to assess conditional lethalithy of P12 Ichikawa cells grown in RPMI1640 with dialyzed fetal bovine serum (RPMI+ds) (AID 1963880); conditions: Potency: P12-Ichikawa viability; also: nearly all actives have a fitted effect of over 35% in size;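 as to Viability: 100% = DMSO wells and 0% = empty wells on each plate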
In short: as §1

[8] = Quantitative highthroughput screen to assess conditional lethalithy of P12 Ichikawa cells grown in RPMI1640 with untreated serum (RPMI+s) (AID 1963881); conditions: Potency: viability; also: nearly all actives have a fitted effect of over 35% in size;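 as to Viability: series mostly up to about 46 µM; 100% = DMSO wells and 0% = empty wells without cells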
In short: as §1

[9] = Quantitative highthroughput screen to assess conditional lethalithy of SEM cells grown in Human Plasma-Like Medium with dialyzed fetal bovine serum (HPLM+ds) (AID 1963882); also: nearly all actives have a fitted effect of over 35% in size; as to Viability: series mostly up to about 46 µM
In short: as §1

[10] = Quantitative highthroughput screen to assess conditional lethalithy of SEM cells grown in RPMI1640 with dialyzed fetal bovine serum (RPMI+ds) (AID 1963884); also: nearly all actives have a fitted effect of over 35% in size;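 as to Viability: series mostly up to about 46 µM; 100% = DMSO control wells and 0% = empty wells without cells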
In short: as §1

[11] = Cellular viability qHTS for adrenocortical cancer (ACC) cell line SW-13 (AID 1963989); conditions: SW-13 ACC cells viability, CellTiter-Glo, 48 h; activity (max response): stronger effect = lower value; also: nearly all actives have a fitted effect of over 65% in size;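 as to activity (max response): cells grown in serum-free medium with ITS supplement; % is scaled to controls: 0 for no effect and ±100 for the full control effect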
In short: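 Compound titrations (up to 46 uM final, in DMSO) were applied to SW-13 cells for 48 h at 37C/5% CO2. Reading used CellTiter-Glo after 20 min at room temperature; fitted curves yielded IC50 and efficacy.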

[12] = Quantitative highthroughput screen to assess conditional lethalithy of SEM cells grown in RPMI1640 with unreated serum (RPMI+s) (AID 1963883); also: nearly all actives have a fitted effect of over 35% in size;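 as to Viability: 100% = DMSO wells and 0% = empty wells without cells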
In short: as §1

[13] = Cellular viability qHTS for adrenocortical cancer (ACC) cell line NCI-H295R (AID 1963990); also: nearly all actives have a fitted effect of over 60% in size
In short: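 Readout: CellTiter-Glo luminescence, 20 min RT. Exposure: 48 h, 37C/5% CO2. Cells: NCI-H295R, ITS-DMEM serum-free. Range: up to 46 uM. Analysis: 4PL fit, IC50 plus efficacy.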
Potency is read from the fitted curve at half-maximal effect.

Row | Structure (SMILES) | Potency [1] | Potency [2] | Potency [3] | Potency [4] | Potency [5] | Potency [6] | Potency [7] | Potency [8] | Potency [9] | Potency [10] | activity (max response) [11] | Potency [12] | Potency [13] | Potency [11]
1 | CC(C)C1CCC(C(=O)N[C@H](Cc2ccccc2)C(=O)O)CC1 (stereo partly specified) | inactive | inactive | inactive | inactive | inactive | inactive | inactive | inactive | inactive | inactive | 3.47% and 2.35% |  |  | 
2 | COc1cc2ncnc(Nc3cccc(Br)c3)c2cc1OC | 4.68 µM (active) | 6.51 µM (active) and 5.25 µM (active) | inactive | inactive | inactive | inactive | inactive | inactive | inactive |  |  | inactive | inactive | 
3 | COc1ccc(-c2nc3ccc(C4=NNC(=O)CC4C)cc3[nH]2)cc1 (stereo unspecified) | 18.6 µM (active) | 11.8 µM (active) | inactive | inactive | inactive | inactive | inactive | inactive |  | inactive |  | inactive | 6.51 µM (active) and 14.1 µM (active) | 18.4 µM (active) and 20 µM (active)
4 | Cc1[nH]nc2ccc(-c3cncc(OC[C@@H](N)Cc4ccccc4)c3)cc12 | 82 nM (active) and 132 nM (active) | 0.116 µM (active) | 2960 nM (active) | 2350 nM (active) | 1660 nM (active) | 4180 nM (active) | 3320 nM (active) | 2960 nM (active) | 1180 nM (active) | 2350 nM (active) |  |  |  | 562 nM (active)
5 | CCCCCCCCc1ccc(CCC(N)(CO)CO)cc1 | 5.17 µM (active) | 4.61 µM (active) | 18700 nM (active) | 23500 nM (active) | 14800 nM (active) | 23500 nM (active) | 18700 nM (active) | 18700 nM (active) | 23500 nM (active) |  |  |  |  | 17800 nM (active)
6 | C[N+](C)(C)CC(=O)O | inactive | inactive | inactive | inactive | inactive | inactive | inactive | inactive |  | inactive | -6.24% and 7.87% | inactive | inactive | 
7 | COc1cccc([C@@H](C)NCCCc2ccccc2Cl)c1 | 14.8 µM (active) | 14.8 µM (active) | inactive | inactive | inactive | inactive | inactive | inactive | inactive | inactive |  |  |  | 
8 | CC(C)c1cnn2c(NCc3ccccc3)cc(N[C@@H](CO)[C@H](O)CO)nc12 | 1.03 µM (active) and 332 nM (active) | 820 nM (active) and 263 nM (active) | 743 nM (active) | 743 nM (active) | 662 nM (active) | 1320 nM (active) | 1180 nM (active) | 1050 nM (active) |  | 743 nM (active) |  |  | 0.631 µM (active) | 891 nM (active)
9 | CC[C@@H]([C@H](C)O)n1ncn(-c2ccc(N3CCN(c4ccc(OCC5CO[C@@](Cn6cncn6)(c6ccc(F)cc6F)C5)cc4)CC3)cc2)c1=O (stereo partly specified) | 5.9 µM (active) | 4.17 µM (active) | inactive | inactive | inactive | inactive | inactive | inactive |  | inactive | -5.54% | inactive | inactive | 
10 | CN1CCN(Cc2ccc(NC(=O)Nc3ccc(Oc4cc(NC(=O)C5CC5)ncn4)cc3)cc2C(F)(F)F)CC1 | inactive | inactive | 418 nM (active) | 418 nM (active) | 372 nM (active) | 526 nM (active) | 418 nM (active) | 469 nM (active) |  | 8.3 nM (active) |  | 11.8 nM (active) | 1.26 µM (active) | 316 nM (active)
11 | O=C(Nc1cc(C(F)(F)F)cc(C(F)(F)F)c1)c1cc(Cl)ccc1O | 651 nM (active) and 934 nM (active) | 517 nM (active) and 662 nM (active) | 3320 nM (active) | 2960 nM (active) | 2960 nM (active) | 3720 nM (active) | 3320 nM (active) | 2960 nM (active) | 4180 nM (active) | 4180 nM (active) |  |  | 1.12 µM (active) | 355 nM (active)
12 | CCN(CC)C(=S)SSC(=S)N(CC)CC | 1.57 µM (active) | 1.4 µM (active) and 5.31 µM (active) and 833 nM (active) | 2960 nM (active) | 2960 nM (active) | 3320 nM (active) | 2960 nM (active) | 2960 nM (active) | 2960 nM (active) | 833 nM (active) | 662 nM (active) |  |  | 44.7 µM (active) | 16.4 µM (active) and 25.1 µM (active)
